The panel holds about 83,000 compounds, 20% with a hit somewhere; the sample as a whole holds those more often.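 Assay: single dose, 48 h. Readout: percent growth (0 = no net growth; negative = cell death). Active: <10.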 A number with no mark means an inactive call. Activity calls are given as the source filed them.
Experiments:
Assay in all cases: NCI-60 one-dose screen, 48 h (100 = growth as untreated, 0 = no growth, -100 = all killed)
Settings in all cases: 10 µM unless noted
SK-MEL-2 melanoma = test system: SK-MEL-2 melanoma
SN12C renal = test system: SN12C renal
UO-31 renal = test system: UO-31 renal
TK-10 renal = test system: TK-10 renal
ACHN renal = test system: ACHN renal
CAKI-1 renal = test system: CAKI-1 renal
A498 renal = test system: A498 renal
CCRF-CEM leukemia = test system: CCRF-CEM leukemia
MOLT-4 leukemia = test system: MOLT-4 leukemia
SR leukemia = test system: SR leukemia
RPMI-8226 leukemia = test system: RPMI-8226 leukemia
OVCAR-8 ovarian = test system: OVCAR-8 ovarian
OVCAR-5 ovarian = test system: OVCAR-5 ovarian
OVCAR-4 ovarian = test system: OVCAR-4 ovarian
SK-OV-3 ovarian = test system: SK-OV-3 ovarian
OVCAR-3 ovarian = test system: OVCAR-3 ovarian
HS 578T breast = test system: HS 578T breast
NCI/ADR-RES ovarian = test system: NCI/ADR-RES ovarian
IGROV1 ovarian = test system: IGROV1 ovarian

Row | Structure (SMILES) | growth (SK-MEL-2 melanoma) | growth (SN12C renal) [%] | growth (UO-31 renal) | growth (TK-10 renal) | growth (ACHN renal) | growth (CAKI-1 renal) | growth (A498 renal) | growth (CCRF-CEM leukemia) | growth (MOLT-4 leukemia) | growth (SR leukemia) | growth (RPMI-8226 leukemia) | growth (OVCAR-8 ovarian) | growth (OVCAR-5 ovarian) [%] | growth (OVCAR-4 ovarian) [%] | growth (SK-OV-3 ovarian) | growth (OVCAR-3 ovarian) | growth (HS 578T breast) | growth (NCI/ADR-RES ovarian) | growth (IGROV1 ovarian)
1 | COC1=CC(c2ccc[nH]2)=N/C1=C\c1[nH]c(C)c(C(=O)CCCCC(=O)Nc2ccccc2)c1C | 90.7% | 73.5 | 49.9% | -11.9% (active) | 95.8% | 3.42% (active) | 116% | 58.9% | 76.6% | 44% | 126% | -46.4% (active) | 64.4 | 54.4 | 77.5% | 40.6% | 82.2% | 32.9% | 
2 | CCCCC(N)(C(=O)O)C1CCCC1 (stereo not given) | 117% | 96.1 | 90.9% | 104% | 96.9% | 93% | 82.4% | 97.9% | 123% | 96.4% | 111% | 97.2% | 97.8 | 103 |  | 116% | 122% | 97.4% | 110%
3 | Nc1nc(-c2ccccc2)cs1 | 82.1% | 101 | 75.7% | 98.5% | 103% | 94% | 81.5% | 110% | 105% | 94.5% | 109% | 100% | 98.7 | 102 |  | 102% | 104% | 110% | 
4 | CCC1CCc2nc3sc(C(=O)Nc4cccc(C)c4)c(N)c3cc2C1 (stereo not given) | 54.6% | 90.8 | 83.6% | 78.3% | 87% | 78.1% | 45.4% | 47.7% | 52.6% | 11% |  | 94.2% | 105 | 85 | 96.9% |  | 87.7% | 76% | 95.8%
5 | CCc1cccc(C)c1NC(=O)c1sc2nc3c(cc2c1N)C(=O)CCC3 | 27.5% | 51.5 | 50.1% | 51.5% | 51.9% | 45.8% | -9.18% (active) | 9.81% (active) | 18% | 2.24% (active) |  | 27.9% | 29.2 |  | 10.4% | -26% (active) | 24.8% | 8.17% (active) | 
6 | CCOC(=O)[C@H](CSSc1ncnc2cc[nH]c12)NC(=O)[C@@H](C)c1ccc2cc(OC)ccc2c1 | 23% | 29.8 | 13.4% | 13.8% | 24.9% | 16% | 49.9% | 12.7% | 3.42% (active) | 18.9% |  | 20.7% | 27.3 |  |  | 25.4% | 59% |  | 41.3%
7 | COC1=CC(c2ccc[nH]2)=N/C1=C\c1[nH]c(C)c(C(=O)CCCCC(=O)Oc2ccc3c(c2)CCC2C3CC[C@]3(C)[C@@H](O)CC[C@@H]23)c1C (stereo not given in full) | 70.5% | 58.8 | 42.7% | 96.7% | 62.9% | 25.7% | 38.5% | 17.2% | 22.8% | 23.2% | 45% | 70.8% | 65.6 | 48.6 | 90% |  | 54.3% | 82.4% | 70.7%
8 | CC/C(=C(\c1ccc(O)cc1)c1ccc(OCCN(C)CCN(C)C(=O)CCC(=O)c2c(C)[nH]c(/C=C3\N=C(c4ccc[nH]4)C=C3OC)c2C)cc1)c1ccccc1 | 96.8% | 91.8 | 46.9% | 117% | 95.5% | 71.4% | 65.2% | 40.8% | 71.7% | 58.6% |  | 89.9% | 99.6 |  | 111% | 89.1% | 83.6% | 79.8% | 81.6%
9 | O=Nc1c(-c2c(O)[nH]c3ccc([N+](=O)[O-])cc23)[nH]c2ccc(O)cc12 | -55% (active) | 23.7 | -1.14% (active) | 49.9% | -25.8% (active) | -14.3% (active) | -24.5% (active) | 0.486% (active) | 2.17% (active) | 0.378% (active) |  | 7.71% (active) | 110 | 19.7 | -9.52% (active) | 4.31% (active) | 1.21% (active) | 42% | 6.36% (active)
10 | COc1cccc(NC(=O)Cn2cc3c(=O)oc4ccccc4c3n2)c1 | 101% | 103 | 88.5% | 111% | 116% | 95.6% | 87.2% | 102% | 111% | 110% | 97.9% | 112% | 113 |  | 113% | 99.1% | 104% |  | 97.1%
11 | Nc1c(C(=O)Nc2ccccc2)sc2nc3c(cc12)CCC3 | 86% | 85 | 80.9% | 96% | 96% | 81.5% | 80.7% | 89.7% | 90.3% | 39.6% |  | 88.2% | 99.4 |  | 95.5% |  | 92.8% | 66.6% | 90.2%
12 | CCNC(=O)C1CCCN1C(=O)C(CCCN=C(N)N)NC(=O)C(CC(C)C)NC(=O)C(CC(C)C)NC(=O)C(Cc1ccc(O)cc1)NC(=O)C(CO)NC(=O)C(Cc1c[nH]c2ccccc12)NC(=O)C(Cc1cnc[nH]1)NC(=O)C1CCC(=O)N1 (stereo not given) | 102% | 112 | 93.7% | 110% | 97% | 84.9% | 98% | 54.5% | 86.5% | 102% | 33.3% | 95.9% | 87.3 | 91.3 |  | 125% | 81.2% | 97.8% | 
13 | COc1ccc(S(=O)(=O)N2CCN(c3cc4c(cc3F)c(=O)c(C(=O)O)cn4C3CC3)CC2)c(OC)c1 | 105% | 90.7 | 53.2% | 96.8% | 94.9% | 81.8% | 75.1% | 86.5% | 69.3% | 81.6% | 86.7% | 92.4% | 110 |  | 98.6% | 95.8% |  | 102% | 101%
14 | COc1cc(CNC(=O)CSc2nc3ccccc3c(=O)n2Cc2cc(OC)c(OC)c(OC)c2)cc(OC)c1OC | 95.9% | 96.6 | 72.5% | 99.7% | 98.1% | 98.5% | 88.4% | 96.2% | 92.7% | 123% | 102% | 96.4% | 102 | 103 | 108% |  |  | 103% | 97.9%
15 | COc1cccc(NC(=O)c2sc3nc4c(cc3c2N)CCCC4)c1 | 33.7% | 58.9 | 40% | 55.7% | 44.2% | 31% | 17.6% | 13.6% | 17.8% | 14.3% | -4.6% (active) | 25.8% | 38.6 | 72.1 | 28.7% |  | 48% | -12.1% (active) | 37.1%
16 | COc1cc(-c2cc(/C=C3\CCCCC3=O)[nH]n2)cc(OC)c1OC | 94.7% | 93.8 | 80.8% | 112% | 98.7% | 91.2% | 95.2% | 69.5% | 82% | 49.2% |  | 102% | 103 | 95 | 128% | 104% | 99.4% | 103% | 
17 | O=C(c1ccncc1)N1N=C(c2ccc(Cl)cc2)CC1c1c[nH]c2ccccc12 (stereo not given) | 83% | 92.9 | 45.2% | 107% | 94.8% | 90.2% | 80.5% | 56.7% | 75.1% | 57.5% |  | 98.5% | 105 |  | 84.2% | 95.5% | 101% | 97% | 79.3%

— PubChem BioAssay (NCI)
